In PubChem BioAssay (Tox21):
Values without a mark were called inactive. Records with an inconclusive call do not appear. Where a call stands in place of a potency, no number is given. Active and inactive are the calls of the source. Unless noted, calls follow the shape of the dose curve; as a rule, active = well fitted curve in the direction sought with a large enough effect in the repeat runs; inconclusive = weak or mixed curves; inactive = no such curve, though single readings can be large; an effect the other way counts as inactive or inconclusive.

How the values were obtained:
[1] = target: Thyrotropin receptor (Homo sapiens) (UniProt P16473); experiment: qHTS assay to identify small molecule antagonists of the thyroid stimulating hormone receptor (TSHR) signaling pathway (AID 1259385; calls by dose curve; also: nearly all actives have a fitted effect of over 20% in size; also: potency is read from the fitted curve at half-maximal effect)
Method in brief: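 Antagonist mode: compound-treated TSHR-expressing HEK293 cells were stimulated with 1.5 ng/mL TSH (final) in presence of Ro20-1724 for 30 min at RT. HTRF cAMP detection after 1 h; each compound tested at 15 concentrations, triplicate.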

[2] = target: Progesterone receptor (Homo sapiens) (UniProt P06401); experiment: qHTS assay to identify small molecule agonists of the progesterone receptor (PR) signaling pathway (AID 1346784; calls by dose curve; also: nearly all actives have a fitted effect of over 30% in size)
Method in brief: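 Reporter assay, GripTite PR-UAS-bla HEK 293T cells: 16 hr exposure to DMSO-dissolved compounds at 37C, 5% CO2, in steroid-depleted (2% charcoal-stripped FBS) medium; beta-lactamase measured by FRET fluorescence.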

[3] = target: Progesterone receptor (Homo sapiens) (UniProt P06401); experiment: qHTS assay to identify small molecule antagonists of the progesterone receptor (PR) signaling pathway (AID 1346795; active = well fitted inhibition curve with a large enough effect in the signal ratio in the repeat runs, not every such curve was filed as active; the % refers to the signal ratio; also: potency is read from the fitted curve at half-maximal effect)
Method in brief: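 Stimulus R5020 at 1 nM final; cells HEK293T PR-UAS-bla; medium with 2% charcoal-stripped FBS; compound exposure 16 hr at 37C, 5% CO2; detection by FRET beta-lactamase substrate, 2 hr, room temperature.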

[4] = qHTS assay to identify small molecule antagonists of the progesterone receptor (PR) signaling pathway - cell viability counter screen (AID 1346798); also: nearly all actives have a fitted effect of over 50% in size; also: potency is read from the fitted curve at half-maximal effect
Method in brief: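 In the same plates used for the beta-lactamase readout, cell viability of compound- and R5020-treated PR-UAS-bla HEK293T cells (16 hr, 37C) was assessed by CellTiter-Glo luminescence.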

[5] = qHTS assay to identify small molecule agonists of the progesterone receptor (PR) signaling pathway - cell viability counter screen (AID 1346799; calls by dose curve; also: nearly all actives have a fitted effect of over 45% in size)
Method in brief: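 Multiplexed viability read: CellTiter-Glo luminescence, 30 min RT, following LiveBLAzer FRET measurement on PR-UAS-bla HEK293T cells exposed to compounds 16 hr.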

[6] = qHTS assay to identify small molecule agonists of the TGF-beta/Smad signaling pathway - cell viability counter screen (AID 1346829); also: top concentration of the series differs between compounds; nearly all actives have a fitted effect of over 45% in size
Method in brief: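 SBE-bla HEK 293T cells plated overnight, compound exposure 5 hr at 37 C. Viability read in the same wells by CellTiter-Glo luminescence after 30 min at room temperature, following the beta-lactamase read.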

[7] = qHTS assay to identify small molecule agonists of the TGF-beta/Smad signaling pathway (AID 1346859; active = well fitted activation curve with a large enough effect in the signal ratio in the repeat runs, not every such curve was filed as active; the % refers to the signal ratio; also: potency is read from the fitted curve at half-maximal effect; as to activation: series mostly up to about 77 µM)
Method in brief: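 Screening used HEK 293T SBE-bla cells at 4,000/well. Test agents: 5 hr, 37 C. Detection: FRET substrate, 2 hr RT, then excitation 405 nm with emissions at 460 and 530 nm.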

[8] = target: Thyrotropin-releasing hormone receptor (Homo sapiens) (UniProt P34981); experiment: qHTS assay to identify small molecule antagonists of the thyrotropin-releasing hormone receptor (TRHR) signaling pathway (AID 1346877; active = well fitted inhibition curve with a large enough effect in the repeat runs, not every such curve was filed as active; also: series mostly up to about 51 µM)
Method in brief: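 Intracellular calcium fluorescence, read kinetically every second over 3 min, reports TRH-evoked signalling in HEK293 cells carrying TRHR. Test compounds were added 5 min ahead of a 1 nM TRH challenge.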

[9] = target: Thyrotropin-releasing hormone receptor (Homo sapiens) (UniProt P34981); experiment: qHTS assay to identify small molecule agonists of the thyrotropin-releasing hormone receptor (TRHR) signaling pathway (AID 1346891; calls by dose curve; also: series mostly up to about 58 µM)
Method in brief: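 Readout was intracellular calcium fluorescence in TRHR-Hek293 cells. Cells were incubated 18 h, dye-loaded 2 h at 37 °C, and treated with compound in agonist mode.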

[10] = Human pregnane X receptor (PXR) small molecule agonists, qHTS cell viability counter screen (AID 1346977); also: nearly all actives have a fitted effect of over 50% in size; also: potency is read from the fitted curve at half-maximal effect
Method in brief: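 In each well, the PXR reporter HepG2 line was checked for viability: CellTiter-Fluor reagent added 23hr post-dosing, fluorescence read after 1hr incubation at 37C.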

[11] = Caspase-3/7 induction in HepG2 cells by small molecules, qHTS assay (AID 1346978); also: nearly all actives have a fitted effect of over 15% in size; also: potency is read from the fitted curve at half-maximal effect
Method in brief: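 Caspase-3/7 induction was measured by Caspase-Glo 3/7 luminescence (30 min, room temperature) after a 17 hr compound exposure of wild-type HepG2 cells seeded at 2,000 per well and pre-incubated 5 hr.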

[12] = Caspase-3/7 induction in CHO-K1 cells by small molecules, qHTS cell viability counter screen (AID 1346979); also: nearly all actives have a fitted effect of over 35% in size; also: potency is read from the fitted curve at half-maximal effect
Method in brief: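 Following a 5hr settling period, CHO-K1 cells at 1,500 per well received DMSO-dissolved compounds. Cell viability was quantified 16hr later by CellTiter-Fluor fluorescence, measured after 1hr with reagent at 37C.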

[13] = Caspase-3/7 induction in CHO-K1 cells by small molecules, qHTS assay (AID 1346980); also: nearly all actives have a fitted effect of over 15% in size
Method in brief: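 Luminescent Caspase-Glo 3/7 read (30min, room temperature) quantified apoptosis induction. Cells were wild-type CHO-K1, treated with compound for 17hr at 37 C and 5% CO2.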

[14] = Caspase-3/7 induction in HepG2 cells by small molecules, qHTS cell viability counter screen (AID 1346981); also: nearly all actives have a fitted effect of over 30% in size; also: potency is read from the fitted curve at half-maximal effect
Method in brief: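 HepG2, WT, 2,000 cells/well; 5 hr pre-incubation 37 C/5% CO2; compound pin-transferred from DMSO; 16 hr exposure; CellTiter-Fluor, 1 hr; fluorescence read.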

[15] = target: Nuclear receptor subfamily 1 group I member 2 (Homo sapiens) (UniProt O75469); experiment: Human pregnane X receptor (PXR) small molecule agonists, qHTS assay (AID 1346982); also: nearly all actives have a fitted effect of over 35% in size; also: potency is read from the fitted curve at half-maximal effect
Method in brief: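 Luciferase signal from ONE-Glo (30 min, room temperature) measured activation of hPXR-driven CYP3A4 reporter expression in PXR-Luc HepG2 cells treated with compounds for 24 hr at 37 C.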

[16] = target: Nuclear receptor subfamily 1 group I member 2 (Rattus norvegicus) (UniProt Q9R1A7); experiment: Rat pregnane X receptor (rPXR) activation by small molecules, qHTS assay (AID 1346983); settings: rPXR luciferase reporter cells, One-Glo luminescence, 24 h; max activation: stronger effect = higher value; also: nearly all actives have a fitted effect of over 20% in size
Method in brief: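 Luminescent readout (One-Glo luciferase, 30 min room temperature) followed 24 hr compound treatment at 37 C of rPXR cells plated 2,000 per well and preincubated 5hr; qHTS format with compounds delivered in DMSO.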

[17] = target: Nuclear receptor subfamily 1 group I member 2 (Homo sapiens) (UniProt O75469); experiment: CYP3A4 induction through human pregnane X receptor (PXR) by small molecules, qHTS assay (AID 1346984); also: nearly all actives have a fitted effect of over 40% in size
Method in brief: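 Luminescence readout: luciferase signal after One-Glo (30 min, room temperature), following 3 h at 37C with 3uM final Luciferin-IPA P450 substrate. Cells were DPX-2 (HepG2, PXR/CYP3A4-luc co-transfected) dosed for 24 h.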

[18] = target: Cytochrome P450 2D6 (Homo sapiens) (UniProt P10635); experiment: Cytochrome P450 Family 2 Subfamily D Member 6 (CYP2D6) small molecule antagonists: luciferase reporter qHTS assay (AID 1671196); also: nearly all actives have a fitted effect of over 50% in size; also: potency is read from the fitted curve at half-maximal effect
Method in brief: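 Read-out is luminescence from luciferin formed by CYP2D6 turnover of a proluciferin substrate, recorded as relative luminescence units. Reactions ran 1 h at room temperature after NADPH regeneration solution was added.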

[19] = qHTS assay to identify small molecule antagonists of the TGF-beta/Smad signaling pathway - cell viability counter screen (AID 1346824); also: nearly all actives have a fitted effect of over 50% in size
Method in brief: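 Cytotoxicity counter-screen run in the same wells as the beta-lactamase Smad reporter read: CellTiter-Glo luminescence after 30 min at room temperature. HEK 293T SBE-bla cells had 5 hr compound exposure at 37 C with TGF-beta1 (0.25 ng/mL stock).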

Nuclear receptor subfamily 1 group I member 2 (Homo sapiens), sequence (O75469 whole entry, looked up): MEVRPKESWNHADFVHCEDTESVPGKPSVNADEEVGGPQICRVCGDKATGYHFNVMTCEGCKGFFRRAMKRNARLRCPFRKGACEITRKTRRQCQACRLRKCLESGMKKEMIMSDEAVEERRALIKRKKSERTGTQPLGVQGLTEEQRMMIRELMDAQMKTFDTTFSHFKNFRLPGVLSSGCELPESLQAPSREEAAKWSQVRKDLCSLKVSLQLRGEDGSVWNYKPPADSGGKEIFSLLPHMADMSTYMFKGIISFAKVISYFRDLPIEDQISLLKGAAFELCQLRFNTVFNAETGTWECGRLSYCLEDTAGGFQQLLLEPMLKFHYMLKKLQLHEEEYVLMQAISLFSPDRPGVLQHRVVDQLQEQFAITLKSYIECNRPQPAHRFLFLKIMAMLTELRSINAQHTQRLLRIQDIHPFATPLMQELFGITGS
Progesterone receptor (Homo sapiens), sequence (P06401 whole entry, looked up): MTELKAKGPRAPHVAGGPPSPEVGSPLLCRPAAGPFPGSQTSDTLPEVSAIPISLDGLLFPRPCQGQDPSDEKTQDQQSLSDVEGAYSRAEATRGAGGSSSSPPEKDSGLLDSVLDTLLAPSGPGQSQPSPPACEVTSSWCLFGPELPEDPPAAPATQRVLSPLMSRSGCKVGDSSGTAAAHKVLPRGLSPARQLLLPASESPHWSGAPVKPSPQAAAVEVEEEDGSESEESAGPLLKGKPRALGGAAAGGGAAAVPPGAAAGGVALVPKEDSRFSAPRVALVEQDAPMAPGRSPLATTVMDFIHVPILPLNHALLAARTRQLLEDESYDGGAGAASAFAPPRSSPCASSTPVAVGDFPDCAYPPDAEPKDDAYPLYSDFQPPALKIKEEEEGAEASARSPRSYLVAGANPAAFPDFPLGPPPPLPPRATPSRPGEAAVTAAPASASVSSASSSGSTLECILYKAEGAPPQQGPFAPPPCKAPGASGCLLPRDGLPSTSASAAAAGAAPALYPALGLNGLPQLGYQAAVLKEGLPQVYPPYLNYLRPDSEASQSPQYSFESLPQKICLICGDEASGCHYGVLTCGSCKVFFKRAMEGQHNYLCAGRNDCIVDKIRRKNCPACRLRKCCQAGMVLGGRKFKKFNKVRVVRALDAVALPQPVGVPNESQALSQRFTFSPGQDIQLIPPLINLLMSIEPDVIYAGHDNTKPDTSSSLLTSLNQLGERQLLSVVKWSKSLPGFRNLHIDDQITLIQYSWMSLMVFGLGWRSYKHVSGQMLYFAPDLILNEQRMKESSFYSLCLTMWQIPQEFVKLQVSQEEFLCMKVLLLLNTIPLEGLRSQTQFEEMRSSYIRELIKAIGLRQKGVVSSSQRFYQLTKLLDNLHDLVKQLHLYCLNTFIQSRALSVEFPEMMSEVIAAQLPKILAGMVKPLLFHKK
Thyrotropin-releasing hormone receptor (Homo sapiens), sequence (P34981 whole entry, looked up): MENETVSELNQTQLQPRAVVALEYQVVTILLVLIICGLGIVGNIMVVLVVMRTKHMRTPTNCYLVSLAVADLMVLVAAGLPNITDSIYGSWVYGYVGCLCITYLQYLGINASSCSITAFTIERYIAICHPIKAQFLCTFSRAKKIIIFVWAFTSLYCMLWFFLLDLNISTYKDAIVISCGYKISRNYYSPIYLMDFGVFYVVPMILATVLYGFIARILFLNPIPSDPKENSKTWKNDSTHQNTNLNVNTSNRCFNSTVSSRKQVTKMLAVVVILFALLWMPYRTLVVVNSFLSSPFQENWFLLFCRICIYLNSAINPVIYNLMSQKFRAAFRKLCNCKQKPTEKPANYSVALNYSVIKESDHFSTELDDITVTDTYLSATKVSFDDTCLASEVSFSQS
Thyrotropin receptor (Homo sapiens), sequence (P16473 whole entry, looked up): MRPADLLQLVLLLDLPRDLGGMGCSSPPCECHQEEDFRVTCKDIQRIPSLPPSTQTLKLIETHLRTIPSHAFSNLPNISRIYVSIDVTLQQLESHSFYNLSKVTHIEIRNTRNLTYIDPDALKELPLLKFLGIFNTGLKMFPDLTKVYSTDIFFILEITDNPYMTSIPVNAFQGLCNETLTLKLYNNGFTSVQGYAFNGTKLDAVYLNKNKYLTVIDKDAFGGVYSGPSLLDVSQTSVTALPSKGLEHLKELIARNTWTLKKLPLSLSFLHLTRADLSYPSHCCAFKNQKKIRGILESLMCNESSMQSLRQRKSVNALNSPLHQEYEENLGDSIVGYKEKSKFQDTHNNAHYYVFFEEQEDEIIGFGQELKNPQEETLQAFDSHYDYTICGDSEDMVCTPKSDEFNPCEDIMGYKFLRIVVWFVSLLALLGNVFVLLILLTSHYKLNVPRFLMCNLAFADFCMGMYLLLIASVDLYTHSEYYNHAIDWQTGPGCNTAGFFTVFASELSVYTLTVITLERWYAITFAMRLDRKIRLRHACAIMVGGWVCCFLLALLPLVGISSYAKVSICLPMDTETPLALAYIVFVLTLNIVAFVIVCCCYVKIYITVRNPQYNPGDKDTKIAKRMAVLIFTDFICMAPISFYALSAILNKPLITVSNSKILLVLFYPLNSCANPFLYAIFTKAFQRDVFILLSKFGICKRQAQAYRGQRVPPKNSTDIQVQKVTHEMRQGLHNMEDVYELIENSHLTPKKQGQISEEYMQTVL
Cytochrome P450 2D6 (Homo sapiens), sequence (P10635 whole entry, looked up): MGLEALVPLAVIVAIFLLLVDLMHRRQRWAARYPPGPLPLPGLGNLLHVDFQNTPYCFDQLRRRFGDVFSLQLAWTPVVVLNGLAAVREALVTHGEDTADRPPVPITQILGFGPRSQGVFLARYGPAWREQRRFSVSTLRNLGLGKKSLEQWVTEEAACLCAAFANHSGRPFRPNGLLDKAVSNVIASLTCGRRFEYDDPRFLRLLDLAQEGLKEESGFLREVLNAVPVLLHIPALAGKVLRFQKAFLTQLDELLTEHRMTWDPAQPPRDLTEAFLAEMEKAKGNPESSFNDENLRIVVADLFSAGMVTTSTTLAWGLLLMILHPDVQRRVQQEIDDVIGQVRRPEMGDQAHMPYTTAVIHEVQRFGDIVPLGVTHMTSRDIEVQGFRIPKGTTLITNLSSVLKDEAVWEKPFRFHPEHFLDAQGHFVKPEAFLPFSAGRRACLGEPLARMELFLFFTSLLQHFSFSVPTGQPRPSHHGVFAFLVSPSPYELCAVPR
Nuclear receptor subfamily 1 group I member 2 (Rattus norvegicus), sequence (Q9R1A7 whole entry, looked up): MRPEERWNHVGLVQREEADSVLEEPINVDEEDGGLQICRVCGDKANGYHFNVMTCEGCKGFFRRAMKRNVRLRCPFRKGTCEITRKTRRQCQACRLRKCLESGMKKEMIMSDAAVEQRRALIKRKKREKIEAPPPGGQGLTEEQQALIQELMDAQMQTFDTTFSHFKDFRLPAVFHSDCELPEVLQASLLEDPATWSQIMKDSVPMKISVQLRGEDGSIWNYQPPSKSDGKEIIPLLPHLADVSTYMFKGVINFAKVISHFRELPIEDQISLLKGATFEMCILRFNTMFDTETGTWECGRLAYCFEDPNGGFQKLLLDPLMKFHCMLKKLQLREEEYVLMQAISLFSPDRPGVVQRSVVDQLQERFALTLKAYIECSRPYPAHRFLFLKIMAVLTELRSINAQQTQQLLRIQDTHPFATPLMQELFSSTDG

SMILES | Potency [1] | Potency [2] | Potency [3] | Potency [4] | Potency [5] | Potency [6] | Potency [7] | outcome [8] | outcome [9] | Potency [10] | Potency [11] | Potency [12] | outcome [13] | Potency [14] | Potency [15] | max activation [16] | Potency [17] | Potency [18] | outcome [19]
CCOC(=O)c1c(N)sc2c1CCN(Cc1ccccc1)C2 | inactive | inactive | inactive | inactive | inactive | inactive | 7.56 µM (active) | inactive | inactive | inactive | inactive | inactive | inactive | inactive | inactive | -1.17% | inactive | 0.0219 µM (active) | –
Cc1ccc2c(c1[N+](=O)[O-])C(=O)c1ccccc1C2=O | inactive | – | inactive | inactive | inactive | – | inactive | – | – | – | 5.99 µM (active) | – | inactive | 3 µM (active) | 1.9 µM (active) | – | – | inactive | –
C/C(C=O)=C\c1ccccc1 | inactive | inactive | inactive | inactive | inactive | inactive | inactive | inactive | inactive | inactive | inactive | – | inactive | inactive | 30 µM (active) | – | – | inactive | inactive
COc1cc(S(=O)(=O)Nc2ccccc2)c(OC)cc1N | inactive | – | inactive | inactive | – | – | inactive | inactive | inactive | inactive | inactive | inactive | inactive | inactive | 27.3 µM (active) | – | – | – | inactive
CCCCC(CC)COS(=O)(=O)O (configuration not stated) | inactive | inactive | inactive | inactive | inactive | – | inactive | inactive | inactive | inactive | inactive | inactive | inactive | inactive | inactive | -1.14% | inactive | – | –
CC[C@H]1OC(=O)[C@H](C)[C@@H](O[C@H]2C[C@@](C)(OC)[C@@H](O)[C@H](C)O2)[C@H](C)[C@@H](O[C@@H]2O[C@H](C)C[C@H](N(C)C)[C@H]2O)[C@](C)(O)C[C@@H](C)CN(C)[C@H](C)[C@@H](O)[C@]1(C)O | inactive | inactive | inactive | inactive | – | inactive | inactive | inactive | inactive | 18.1 µM (active) | inactive | – | inactive | inactive | inactive | – | – | inactive | inactive
C=C(C)C(=O)OCCC(F)(F)C(F)(F)C(F)(F)C(F)(F)C(F)(F)C(F)(F)F | inactive | inactive | inactive | inactive | inactive | – | inactive | inactive | inactive | inactive | inactive | – | inactive | inactive | inactive | – | – | inactive | inactive
CO[C@@H]1[C@@H](OC)[C@H](C)[C@@](O)(CC(=O)O)O[C@H]1[C@H](C)[C@H]1O[C@@]2(CC[C@@](C)([C@H]3CC[C@@](C)([C@@H]4O[C@@H]([C@H]5O[C@](C)(O)[C@H](C)C[C@@H]5C)C[C@@H]4OC4C[C@H](OC)[C@@H](OC)[C@H](C)O4)O3)O2)C[C@H](O)[C@H]1C (some centres not stated) | 18.8 µM (active) | – | 10.6 µM (active) | 18.8 µM (active) | – | inactive | inactive | inactive | inactive | 3.35 µM (active) | inactive | 1.33 µM (active) | inactive | 3.76 µM (active) | – | – | – | inactive | inactive
